Several values for one entry are separate records, joined by “and”; a condition that tells them apart may be missing. Equal entries are not always repeated. The panel holds about 83,000 compounds, 20% with a hit somewhere; the sample as a whole holds those more often.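 Single-concentration screen, 48 h exposure, 96-well plates. Endpoint: percent growth. Below 10 = active.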 Activity calls are given as the source filed them.
System: HL-60(TB) leukemia
Experiment: NCI-60 one-dose screen, 48 h (100 = growth as untreated, 0 = no growth, -100 = all killed)
Settings: 10 µM unless noted

Row | Structure (SMILES) | growth
1 | CC1(C)C2CC1C1(/C=N\Nc3ccccc3)C(C2)C(C#N)(C#N)C1(C#N)C#N (centres undefined) | 89.9% (inactive)
2 | Nc1cccc(NC(=O)C(=O)Nc2cccc(N)c2)c1 | 97.5% (inactive)
3 | CCCCCCCC(=O)SCC/C=C/[C@@H]1CC(=O)NCc2cccc(n2)C2=N[C@@](C)(CS2)C(=O)N[C@@H](C(C)C)C(=O)O1 | 19.9% (inactive)
4 | N#Cc1c(-c2ccccc2)nc(SCC2CO2)nc1N1CCOCC1 (centres undefined) | 63.7% (inactive)
5 | COc1cc(-c2nc3ccccc3[nH]2)ccc1OCc1nnc(-c2ccc(CC(C)C)cc2)o1 | 98.5% (inactive)
6 | CN(CCC(=O)/C(=C\c1ccccc1)c1ccc(Cl)cc1)Cc1ccccc1 | 41% (inactive)
7 | CC(=O)OCC(COC(C)=O)(COC(C)=O)COC(C)=O | 104% (inactive)
8 | COc1c(/C(C)=N/N=c2sc(C(C)=O)nn2-c2ccc(Cl)cc2)c(Oc2ccccc2)c(OC)c2occc12 | 102% (inactive) and 104% (inactive)
9 | COc1ccc(C(=S)c2cc(OC)c(OC)c(OC)c2)cc1OC(=O)CCl | -33% (active)
10 | CCN(CC)c1ccc(\C=N/N=C(N)/C(N)=N\N=C/c2ccc(N(CC)CC)cc2)cc1 | 112% (inactive)
11 | Nc1c(C(=O)Nc2cccc(Cl)c2Cl)sc2nc3c(cc12)C(=O)CCC3 | 96.6% (inactive)
12 | CC(=O)N(C)c1ccc(Nc2cc(C)[nH]c3ccc4ncnc4c23)cc1 | 21.3% (inactive)
13 | COCCOC(=O)NC(=O)Nc1ccc(/C(=N/O)c2ccc(Cl)cc2)cc1 | -20.4% (active)
14 | O=C(CSc1nc2ccc([N+](=O)[O-])cc2[nH]1)Nc1ccc(F)c(Cl)c1 | 10.7% (inactive)

— PubChem BioAssay (NCI)
